A selection: hits, their analogues and other compounds. The true share with any hit is near 3.5%.
MBD2 DNA inh: MBD2-methylated oligo binding inhibition; 370,000 compounds, 0.31% hits; AID 686964; TR-FRET, MBD2 binding to methylated oligonucleotide; Q9UBB5; inhibition, % at 4.4 µM; in the data active = inhibition above about 13%
rCAG RNA binder: molecules binding r(CAG) RNA repeats. r(CAG) RNA repeat, TO-PRO-1 dye displacement fluorescence. inhibition, % at 3 µM. 370,000 compounds, 1.3% hits. AID 651821;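 active = inhibition above the plate cutoff, the mean of all test compounds on that plate plus 3 SD, cut at about 35% in these data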;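 also: 0% = DMSO alone and 100% = 100 µM mitoxantrone as full dye displacement; higher means more dye released from RNA so lower well fluorescence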
DNMT1 block: DNMT1 (human) enzyme inhibition | DNMT1 molecular beacon, Hinp1I cleavage, fluorescence | inhibition (reported as % activation of signal), % at 10 µM | 360,000 compounds, 0.83% hits; in the data active = inhibition above about 50%
Target sequence (P26358 504-1616 limits assumed): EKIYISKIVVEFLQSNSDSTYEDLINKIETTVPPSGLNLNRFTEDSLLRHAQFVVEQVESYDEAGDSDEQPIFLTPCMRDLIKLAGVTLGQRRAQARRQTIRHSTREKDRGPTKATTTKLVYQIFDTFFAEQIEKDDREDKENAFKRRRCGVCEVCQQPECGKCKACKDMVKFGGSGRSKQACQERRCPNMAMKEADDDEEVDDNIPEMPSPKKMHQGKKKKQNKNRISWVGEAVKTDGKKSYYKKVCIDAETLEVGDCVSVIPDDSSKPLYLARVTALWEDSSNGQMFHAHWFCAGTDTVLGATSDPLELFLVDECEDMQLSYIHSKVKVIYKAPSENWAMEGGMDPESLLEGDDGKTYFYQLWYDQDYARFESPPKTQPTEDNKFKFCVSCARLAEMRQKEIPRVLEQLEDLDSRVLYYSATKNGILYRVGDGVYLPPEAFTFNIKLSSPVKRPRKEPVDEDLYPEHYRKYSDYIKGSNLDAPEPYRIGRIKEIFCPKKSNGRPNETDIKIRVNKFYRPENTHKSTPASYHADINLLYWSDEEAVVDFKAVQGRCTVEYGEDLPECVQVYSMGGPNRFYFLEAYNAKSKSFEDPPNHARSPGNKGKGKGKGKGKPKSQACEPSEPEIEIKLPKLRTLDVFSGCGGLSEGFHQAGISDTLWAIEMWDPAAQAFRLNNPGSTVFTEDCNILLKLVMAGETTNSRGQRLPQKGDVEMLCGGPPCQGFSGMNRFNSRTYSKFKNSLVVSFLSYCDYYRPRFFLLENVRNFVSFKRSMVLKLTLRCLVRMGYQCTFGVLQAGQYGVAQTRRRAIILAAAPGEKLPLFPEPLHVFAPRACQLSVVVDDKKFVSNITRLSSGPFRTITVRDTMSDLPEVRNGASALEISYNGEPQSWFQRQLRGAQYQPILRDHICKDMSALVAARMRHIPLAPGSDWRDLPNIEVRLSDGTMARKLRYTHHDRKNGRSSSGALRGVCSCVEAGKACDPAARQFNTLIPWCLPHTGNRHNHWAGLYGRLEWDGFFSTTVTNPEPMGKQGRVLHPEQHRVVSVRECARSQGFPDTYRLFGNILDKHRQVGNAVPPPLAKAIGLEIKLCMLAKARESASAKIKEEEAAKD
UHRF1 MBD2 ctr: blocks human UHRF1 binding to methylated DNA. 370,000 compounds, 0.75% hits. Q96T88. inhibition, % at 4.4 µM. AID 687016. UHRF1 binding to methylated oligo, TR-FRET; in the data active = inhibition above about 21%;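 also: UHRF1 SRA domain binding a hemimethylated CpG hairpin DNA probe; 0% = median of test compound wells and 100% = reference inhibitor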
PG9 Ab binder: small molecules binding HIV-1 gp120 antibody PG9. AID 624416. TR-FRET gp120-PG9 antibody binding. 360,000 compounds, 0.43% hits. inhibition, % at 6.7 µM; in the data active = inhibition above about 8.5%
LEDGF integ inh: blocks HIV-1 LEDGF/p75-dependent DNA integration; 370,000 compounds, 0.64% hits; AID 743269; TR-FRET IN-LEDGF/p75 DNA integration, Eu/Cy5; inhibition, % at 3.7 µM;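 active = inhibition above the screen-wide mean plus 3 SD, cut at about 13% in these data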;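 also: signal is the Cy5 over europium emission ratio at 671 and 618 nm; 0% = plate median of compound wells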
rCAG bind conf: r(CAG) RNA repeat binding, confirmation | 4,300 compounds, 70% hits | inhibition, % at 3 µM | AID 652065 | TO-PRO-1 dye displacement fluorescence | shares compounds with rCAG RNA binder;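 active = inhibition above a per-plate cutoff, the mean inhibition of sample wells plus 3 SD, cut at about 35% in these data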;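 also: loss of TO-PRO-1 fluorescence as compound displaces dye from 1x1 AA loop RNA; 0% = DMSO only wells and 100% = 100 µM mitoxantrone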
dCAG dye counter: counter-screen for rCAG RNA binders: DNA CAG dye complex inhibitors. inhibition, % at 3 µM. 4,300 compounds, 94% hits. AID 652068. d(CAG) DNA oligo TO-PRO-1 dye displacement, fluorescence. shares compounds with rCAG RNA binder;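 active = inhibition above its plate's cutoff, the mean test-well inhibition plus 3 SD, cut at about 4.8% in these data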;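 also: 0% = DNA dye mix with DMSO and 100% = 100 µM mitoxantrone; hits displace the dye from DNA and so lower well fluorescence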
An asterisk follows results filed as active; . = not tested or not shown.

SMILES	MBD2 DNA inh	rCAG RNA binder	DNMT1 block	UHRF1 MBD2 ctr	PG9 Ab binder	LEDGF integ inh	rCAG bind conf	dCAG dye counter
CCOC(=O)Cn1cc(CN2CCS(=O)(=O)N(Cc3ccc(C)cc3)C(C(=O)OC)C2)nn1 (stereo unspecified)	12	1	.	14	.	0	.	.
CC(=O)Nc1c(-c2ccc(C)cc2)nc2ncccn12	1	1	.	1	.	1	.	.
Cc1ccc(-n2c(SCC(=O)NN=Cc3c[nH]c4ccccc34)nnc2-c2ccccc2)cc1	6	11	.	2	.	-4	.	.
CC1(C)CC(C(CC(=O)N2CCCC2)Cc2ccccc2)CCO1 (stereo unspecified)	0	42*	0	2	-1	2	1	0
Cc1ccc(S(=O)(=O)N2[C@@H](c3ccccc3)C(C(=O)O)=CC[C@H]2c2cccs2)cc1	-2	42*	-3	-2	1	4	43*	9.4*
Cc1ccc2c(c1)C1C=CCC1C(C(=O)NCCCN1CCOCC1)N2 (stereo unspecified)	-2	14	-6	-4	0	2	.	.
COc1ccc(C(=O)CSc2nc(=O)n(Cc3cccnc3)c3c2CCC3)cc1	-3	4	-5	-4	-1	3	.	.
O=C(NCc1ccccc1Cl)C1CCN(S(=O)(=O)N2CCCC2)CC1	3	-3	3	4	0	-4	.	.
COc1cccc(CNC(=O)[C@@H]2CCCN2C(=O)[C@@H]2CCCN2C(=O)c2cccc3ccccc23)c1	-4	2	.	-1	0	-7	.	.
Cc1ccc(C)c(-n2ccnc2SCC(=O)Nc2cccc(S(=O)(=O)NC3=NCCC3)c2)c1	7	5	-1	19	0	-4	.	.
COc1cccc(-c2nc(NCc3ccccc3)c3ccccc3n2)c1O	1	38*	4	1	-1	-2	31	15*
Cc1nc(NS(=O)(=O)c2ccccc2)sc1NC(=O)Nc1ccc(Cl)cc1	0	49*	-5	0	0	-10	38*	15*
CCN1CCN(Cc2c(O)ccc3c2O/C(=C\c2ccccc2)C3=O)CC1	-4	-15	4	-19	-6	1	.	.
Cc1cccc(C(=O)NCC(=O)OCc2cc(=O)n3ccsc3n2)c1	-2	-2	0	1	-2	4	.	.
COc1cccc(OC)c1C(=O)NC(=S)Nc1ccc(S(=O)(=O)Nc2nccs2)cc1	4	59*	-1	2	-1	0	40*	16*
C/C(CC(=O)N1CCCC1)=N\NC(=O)c1cc2ccccc2cc1O	2	38*	2	-3	0	3	15	6.2*
O=C(O)c1ccc(N/N=C/c2ccc(-c3ccccc3Cl)o2)cc1	-2	65*	-2	1	-3	-2	41*	11*
N#C/C(=N\Nc1ccc(Cl)cc1)C(=O)c1ccsc1	1	47*	-3	2	-2	2	40*	8.1*
COC(=O)C1CN(C(=O)c2cccc(OC(F)F)c2)c2ccccc2O1 (stereo unspecified)	1	4	-8	0	0	-1	.	.
Cc1ccc([C@@H]2CC=C(C(=O)O)[C@H](c3cccc(Cl)c3)N2S(=O)(=O)c2ccccc2C)cc1	1	82*	2	-1	0	7	77*	43*
Cc1ccc2nc(-c3cccc(Br)c3)c(Cc3ccccc3C(F)(F)F)n2c1	-5	35*	-2	1	-2	5	22	4.8*
CSc1nc2c(c(=O)[nH]1)C(c1cccs1)C1=C(CCCC1=O)N2 (stereo unspecified)	3	1	23	0	-2	2	.	.
COc1ccc(Nc2nc3ccccc3nc2NS(=O)(=O)c2cccs2)cc1	-9	42*	-6	2	-1	5	74*	36*
Brc1cccc(-c2nc3c4ccccc4ccn3c2Cc2ccsc2)c1	0	6	-13	-1	0	-3	.	.
O=C(NC(=S)Nc1ccc(S(=O)(=O)Nc2nccs2)cc1)c1ccc(F)c(F)c1	3	63*	13	3	-2	2	40*	12*
SMILES	MBD2 DNA inh	rCAG RNA binder	DNMT1 block	UHRF1 MBD2 ctr	PG9 Ab binder	LEDGF integ inh	rCAG bind conf	dCAG dye counter
COc1ccc(COC(=O)C2=C(C)NC(=O)NC2c2cccc(Br)c2)cc1 (stereo unspecified)	-2	3	-9	-2	0	6	.	.
COc1ccc2c(c1)C(=O)N(CCc1ccc(S(=O)(=O)NC(=O)NC3CCCCC3)cc1)C(=O)C2(C)C	1	38*	1	1	0	0	53*	15*
O=C(Nc1ccc(S(=O)(=O)Nc2ncccn2)cc1)C1CC(=O)N(c2ccc(Cl)cc2)C1 (stereo unspecified)	3	9	0	1	0	-4	.	.
N#Cc1sc2nccc(Nc3ccccc3)c2c1N	-8	38*	-18	-3	-4	4	2	0
CCC(CC)C(=O)N(C)c1c(C)nc2c(OCc3ccc(Cl)cc3Cl)cccn12	3	1	15	5	0	2	.	.
O=C(O)c1cccc(-n2cccc2C=C2C(=O)c3ccccc3C2=O)c1	-3	57*	49	0	-1	0	47*	14*
CCOc1cc(/C=C(\CC(=O)O)c2nc3ccccc3s2)ccc1OCC(=O)Nc1cccc(C(F)(F)F)c1	1	67*	-7	2	-1	-2	53*	18*
O=C(O)Cc1ccc(N=Nc2c(O)c(C(=O)O)cc3ccccc23)cc1	-15	87*	61*	-3	-3	8	58*	23*
CCN(CC)c1c(C)nc2ccc(C(=O)NCc3ccc4c(c3)OCO4)cn12	1	1	-2	0	1	1	.	.
CCN(CC)C(=O)CC[C@@H]1CC[C@]2(CCCN(S(=O)(=O)c3ccccc3)C2)O1	3	0	.	-1	.	-1	.	.
CCCC(C(=O)Nc1ccc(S(=O)(=O)Nc2nccs2)cc1)c1ccccc1 (stereo unspecified)	6	49*	17	10	-1	0	36*	9.7*
C/C(=N\NC(=O)c1cccc(F)c1)c1ccc(NC(=O)Cc2ccccc2)cc1	1	-2	2	0	0	-2	.	.
O=C(O)CCN1C(=O)c2ccc(NC(=O)c3cccs3)cc2C1=O	8	1	0	3	2	5	.	.
O=C(O)c1ccccc1NC(=O)c1ccccc1Nc1ccccc1	-2	83*	-4	0	0	0	67*	29*
CCCC(C)NC(=O)c1cc(C(=O)OC)cc([N+](=O)[O-])c1 (stereo unspecified)	-5	-4	2	1	1	0	.	.

Compound activity: PubChem BioAssay, several laboratories
